Experimental data from PubChem BioAssay (EPA / NIEHS).
Activity calls are given as the source filed them. Rule for the calls: active = hit-call score of the fitted dose curve at least 0.9, where 1 is the maximum; inactive = score below 0.9.

experiment: ATG_PBREM_CIS: Attagene CIS-FACTORIAL HepG2 Assay for human Phenobarbital-responsive Enhancer Module (PBREM) (AID 2282955); conditions: HepG2 PBREM cis-reporter, Attagene multiplexed transcription; actives raise or lower the signal
Method: ATG_CIS is a cell-based, multiplexed-readout assay that uses HepG2, a human liver cell line, with measurements taken at 24 hours after chemical dosing in a 24-well plate.ATG_PBREM_CIS is one of 52 assay component(s) measured or calculated from the ATG_CIS assay. It is designed to make measurements of mRNA induction, a form of inducible reporter, as detected with fluorescence intensity signals by Reverse transcription polymerase chain reaction (RT-PCR) and Capillary electrophoresis technology.Data from the assay component ATG_PBREM_CIS was analyzed into 1 assay endpoint. This assay endpoint, ATG_PBREM_CIS, was analyzed with bidirectional fitting relative to DMSO as the negative control and baseline of activity. Using a type of inducible reporter, measures of mRNA for gain or loss-of-signal activity can be used to understand the reporter gene at the transcription factor-level as they relate to the gene NR1I3. Furthermore, this assay endpoint can be referred to as a primary readout, because this assay has produced multiple assay endpoints where this one serves a reporter gene function. To generalize the intended target to other relatable targets, this assay endpoint is annotated to the nuclear receptor intended target family, where the subfamily is non-steroidal.
Human liver HepG2 cells are transiently transfected with multiple reporter transcription units (MRTUs) in 6-well plates using FuGene 6 reagent (Roche; 3 ml FuGene/1 mg DNA). The MRTU constructs are regulated by a cis-regulating element (promoter). […] A major difference between the CIS and TRANS system is that in CIS activities of endogenous TFs are measured, whereas the TRANS assay evaluates changes in activities of exogenous, chimeric NR-Gal4 proteins. […] At the end of 24 hour incubation, total RNA was isolated using TriZol reagent (Invitrogen). The isolated RNA is then reverse-transcribed using oligo(dT) primer and Mo-MLV reverse transcriptase (Invitrogen) with DNAse I (Ambion) treatment for 30 min. The one-tenth of the produced cDNA was amplified by PCR using Taq DNA polymerase (Invitrogen) and two reporter sequence-specific primers. The PCR products were fluorescently labeled by primer extension with 6-arboxyfluorescein (6-FAM) 5'-labeled reporter sequence-specific primer (2 min at 95 C, 20 s at 68 C and 10 min at 72 C) and these products were digested with 5U of HpaI (New England Biolabs) for 2h at 37 C. The fragments were purified using Qiaquick PCR columns (Qiagen), analyzed on an ABI 3130xL genetic analyzer (Applied Biosystems) with peak positions identified by using a set of X-rhodamine (ROX)-labeled MapMarker1000 molecular weight standards (BioVentures). The raw capillary electrophoresis data was processed using Attagraph software (Attagene).

Row | Structure (SMILES) | outcome | AC50
1 | Clc1nc(Cl)nc(Nc2ccccc2Cl)n1 | inactive | –
2 | CCCCOCN(C(=O)CCl)c1c(CC)cccc1CC | – | 0.888 µM (active)
3 | COC(=O)NS(=O)(=O)c1ccc(N)cc1 | inactive | –
4 | O=c1n(Cl)c(=O)n(Cl)c(=O)n1Cl | inactive | –
5 | OC(c1ccc(Cl)cc1)(c1ccc(Cl)cc1)C(Cl)(Cl)Cl | inactive | –
6 | Cc1cc(C)nc(Nc2ccccc2)n1 | – | 50 µM (active)
7 | COCc1cnc(C2=NC(C)(C(C)C)C(=O)N2)c(C(=O)O)c1 (stereo not given) | inactive | –
8 | CCOc1nc(F)cc2nc(S(=O)(=O)Nc3c(Cl)cccc3Cl)nn12 | inactive | –
9 | CCOP(=O)(OCC)Oc1nc(Cl)c(Cl)cc1Cl | inactive | –
10 | COc1ccc(-c2ccccc2)cc1NNC(=O)OC(C)C | – | 15.9 µM (active)
11 | CCN(CC)c1nc(C)cc(OP(=S)(OC)OC)n1 | inactive | –
12 | CCCC(=NOCC)C1=C(O)CC(CC(C)SCC)CC1=O (stereo not given) | inactive | –
13 | CNC(=O)Oc1cccc2ccccc12 | inactive | –
14 | CCC(C)n1c(=O)[nH]c(C)c(Br)c1=O (stereo not given) | inactive | –
15 | CCN(CC)C(=O)C(C)Oc1cccc2ccccc12 (stereo not given) | – | 0.949 µM (active)
16 | Nc1c(Cl)c(F)nc(OCC(=O)O)c1Cl | inactive | –
17 | CCOc1nc(C(Cl)(Cl)Cl)ns1 | inactive | –
18 | CC(C)C1(C)N=C(c2ncccc2C(=O)O)NC1=O (stereo not given) | inactive | –
19 | CCSC(=O)N1CCCCCC1 | inactive | –
20 | C=CCOC(=O)C(C)(C)OC(=O)c1cc(-n2c(=O)cc(C(F)(F)F)n(C)c2=O)ccc1Cl | inactive | –

Row | Structure (SMILES) | outcome | AC50
21 | CS(=O)(=O)c1ccc(C(=O)C2C(=O)CCCC2=O)c([N+](=O)[O-])c1 | inactive | –
22 | COc1cc(OC)nc(NC(=O)NS(=O)(=O)c2ncccc2OCC(F)(F)F)n1 | inactive | –
23 | Cc1c(COC(=O)[C@@H]2[C@H](/C=C(\Cl)C(F)(F)F)C2(C)C)cccc1-c1ccccc1 | – | 11.4 µM (active)
24 | C=C(C)CN(CC)c1c([N+](=O)[O-])cc(C(F)(F)F)cc1[N+](=O)[O-] | – | 13.3 µM (active)
25 | CCOC(=O)C(C)OC(=O)c1cc(Oc2ccc(C(F)(F)F)cc2Cl)ccc1[N+](=O)[O-] (stereo not given) | – | 19.1 µM (active)
26 | CC(C)Nc1nc(Cl)nc(NC(C)C)n1 | inactive | –
27 | O=C(O)c1c(Cl)ccc2cc(Cl)cnc12 | inactive | –
28 | COC(=O)c1c(C(F)F)nc(C(F)(F)F)c(C2=NCCS2)c1CC(C)C | – | 0.876 µM (active)
29 | COP(=S)(OC)SCn1nnc2ccccc2c1=O | – | 36.3 µM (active)
30 | CCNC(=O)NC(=O)C(C#N)=NOC | inactive | –
31 | CC1(C)CCC(=Cc2ccc(Cl)cc2)C1(O)Cn1cncn1 (stereo not given) | inactive | –
32 | CC(C)(C)C(=O)C(Oc1ccc(Cl)cc1)n1cncn1 (stereo not given) | – | 19.5 µM (active)
33 | CC(C)Oc1cccc(NC(=O)c2ccccc2C(F)(F)F)c1 | inactive | –
34 | CNC(=O)N(C)c1nnc(C(C)(C)C)s1 | inactive | –
35 | O=C1C2CC=CCC2C(=O)N1SC(Cl)(Cl)Cl (stereo not given) | inactive | –
36 | CC1(C)CON(Cc2ccccc2Cl)C1=O | inactive | –
37 | CC1(C)C(C(=O)OC(C#N)c2cccc(Oc3ccccc3)c2)C1(C)C (stereo not given) | inactive | –
38 | Cc1ccc(N=CN(C)C=Nc2ccc(C)cc2C)c(C)c1 | inactive | –
39 | Nc1cnn(-c2ccccc2)c(=O)c1Cl | inactive | –
40 | CCOc1cc(C(C)(C)C)ccc1C1COC(c2c(F)cccc2F)=N1 (stereo not given) | inactive | –
